High-throughput results deposited in PubChem BioAssay by The Scripps Research Institute Molecular Screening Center.
An excerpt weighted towards active compounds, which were near 3.2% of everything screened.
MsrA inhibitor: inhibits bovine methionine sulfoxide reductase A; inhibition, % at 15.5 µM; purified bovine MsrA, absorbance read-out; AID 651718; 360,000 tested, 0.75% active;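 note: 0% = vehicle wells with enzyme and 100% = reference inhibitor wells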
bovine MsrA act: activators of bovine methionine sulfoxide reductase A; purified bovine MsrA, absorbance read-out; activation, % at 10.6 µM; 360,000 tested, 0.3% active; AID 602163; in the data active = activation above about 7.5%;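 note: 0% = vehicle and 100% = reference activator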
rCAG RNA binder: binds r(CAG) RNA repeats. 370,000 tested, 1.3% active. r(CAG) RNA repeat, TO-PRO-1 dye displacement fluorescence. inhibition, % at 3 µM;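 active = inhibition above the plate cutoff, the mean of all test compounds on that plate plus 3 SD, cut at about 35% in these data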;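 note: 0% = DMSO alone and 100% = 100 µM mitoxantrone as full dye displacement; higher means more dye released from RNA so lower well fluorescence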
HGIII-sPLA2 inh: Blocks human group III sPLA2 activity. QFRET BODIPY PC-A2 liposome hydrolysis, fluorescence. inhibition, % at 12.2 µM. 370,000 tested, 0.56% active. Q9NZ20;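 active = inhibition above mean plus 3 SD of compounds lying within the high and low control bounds, cut at about 19% in these data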;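 note: 0% = median of test compound wells and 100% = no enzyme DMSO wells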
Target sequence (Q9NZ20 whole entry, looked up): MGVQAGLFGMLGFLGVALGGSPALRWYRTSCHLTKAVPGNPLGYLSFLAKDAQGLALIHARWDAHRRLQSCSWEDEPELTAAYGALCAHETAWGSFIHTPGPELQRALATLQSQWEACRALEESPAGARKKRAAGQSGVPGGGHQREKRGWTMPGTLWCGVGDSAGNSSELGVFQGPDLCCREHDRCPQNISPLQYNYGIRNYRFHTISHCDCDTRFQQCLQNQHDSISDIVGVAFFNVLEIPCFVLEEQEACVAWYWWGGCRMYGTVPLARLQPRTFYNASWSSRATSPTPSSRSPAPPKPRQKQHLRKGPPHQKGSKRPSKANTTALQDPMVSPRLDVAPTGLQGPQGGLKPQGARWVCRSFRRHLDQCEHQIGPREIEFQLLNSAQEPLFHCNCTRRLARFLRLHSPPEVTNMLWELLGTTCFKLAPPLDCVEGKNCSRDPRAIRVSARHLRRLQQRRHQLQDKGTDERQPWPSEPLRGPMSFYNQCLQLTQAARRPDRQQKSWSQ
PG9 binder: PG9 antibody binding by small molecule | TR-FRET gp120-PG9 antibody binding | inhibition, % at 6.7 µM | 360,000 tested, 0.43% active | AID 624416; in the data active = inhibition above about 8.5%
MsrA conf: confirmation of bovine MsrA inhibitors | inhibition, % at 15.5 µM | 2,300 tested, 41% active | purified bovine MsrA, absorbance read-out | AID 651822 | shares compounds with MsrA inhibitor;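 note: coupled to thioredoxin reductase with NADPH and selenocystamine and DMSO as substrate; 0% = vehicle only and 100% = full effect of reference inhibitor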
Numbers without * were called inactive; . = no result shown. Cut-off read from the data, not from the text of the source, unless noted: active = inhibition above about 4.5%; inactive = the rest.

SMILES | MsrA inhibitor | bovine MsrA act | rCAG RNA binder | HGIII-sPLA2 inh | PG9 binder | MsrA conf
COCC(=O)N(c1ccc(C(C)(C)C)cc1)C(C(=O)NC(C)(C)C)c1cccnc1 (centres undefined) | . | . | . | 10 | . | .
COc1ccccc1/C=C/C=N/NC(=O)c1cnccn1 | 7.1* | -5 | 1 | 3 | -7 | 5.4*
COc1ccc(NC(=O)C(OC(=O)CNC(=O)c2ccccc2)c2ccccc2)cc1F (centres undefined) | . | . | . | -14 | . | .
CCN(CC)c1ccc(/C=N/n2c(C)cc(C)cc2=O)cc1 | 5.1* | -6 | 0 | 5 | 0 | 4
O=C(O)c1cccc(-c2ccc(/C=N/NC(=O)c3cccnc3)o2)c1 | 5.9* | -5 | 0 | 9 | -4 | 6.7*
Cc1ccc(/C=N\NC(=O)/C(=C\Nc2nccc(C)n2)NC(=O)c2ccccc2)cc1 | 5.9* | -3 | 4 | 0 | 0 | 6.0*
C[C@@H]1COc2cc(F)ccc2S(=O)(=O)N1C | . | . | 0 | 2 | . | .
O=C(NCc1ccccc1Cl)C1CCCN(c2nc3ccccc3o2)C1 (centres undefined) | . | . | 2 | 2 | . | .
NC(=O)c1c(N)[nH]c(C(=O)c2ccccc2)c1-c1ccccc1 | 2 | . | 4 | 18 | 0 | .
COc1cc(-n2c(C)nc3cc(C(=O)N4CCCN(C(C)=O)CC4)ccc32)cc(OC)c1OC | . | . | 5 | 12 | . | .
CCCS(=O)(=O)c1c(S(=O)(=O)CCC)c2cnccn2c1C(=O)c1ccc(CC)cc1 | 0 | 2 | 1 | 0 | 0 | .
CCOc1ccc2[nH]c(C(=O)N/N=C/c3cc(OC)c(OC)c(OC)c3)cc2c1 | 5.4* | -5 | 5 | -11 | -3 | 4.8*
CCOc1ccc(Cc2nnc(SCC(=O)c3ccc(OC)cc3)o2)cc1 | -1 | -1 | -4 | -51 | -1 | .
CCOc1cc(/C=N\NC(=O)c2c(C)nc3ccccn23)ccc1O | 5.6* | -6 | -4 | 6 | -3 | 4.9*
COc1cc(/C=N/N(C)c2ccccc2)ccc1O | 5.3* | -1 | 7 | 1 | -6 | 4
Oc1cccc(/C=N/Nc2cc(N3CCOCC3)nc(N3CCOCC3)n2)c1 | 4.9* | -4 | 4 | 1 | -1 | 6.2*
O=C1C(Cl)=C(NCCc2ccccc2)C(=O)c2ccccc21 | 0 | 1 | 3 | 15 | -1 | .
CCC(Sc1nc(-c2ccccc2)cc(=O)[nH]1)C(=O)O (centres undefined) | 2 | -4 | 2 | -2 | 5 | .
Cc1cccc(-c2cccc3c4c([nH]c23)[C@@H]2C[C@H]3[C@@H](CN2CC4)[C@H](C)ON3C)c1 | . | . | 5 | -7 | . | .
CCOC(=O)CNC(=O)CSc1nnc(-c2ccccc2)n1CC | . | . | -1 | -1 | . | .
C[C@H](O)[C@@H]1CN2CCc3c([nH]c4c(-c5ccccc5)cccc34)[C@@H]2C[C@@H]1N(C)C(=S)Nc1ccc(C#N)cc1 | . | . | 11 | 1 | . | .
O=C(O)c1cccc(N/N=C/c2sc(N3CCOCC3)nc2-c2ccccc2)c1 | 19* | -15 | 26 | -2 | -6 | 17*
C[C@H]1C2CC(OC(=O)Nc3ccc(F)cc3)C(C2)[C@H]2CCCCN21 (some centres undefined) | . | . | 5 | 12 | . | .
Cc1ccc(NC(=O)C2CCCN(c3nnc(-n4cccc4)s3)C2)cc1C (centres undefined) | . | . | 5 | 12 | . | .
COc1cc(/C=N/n2cnnc2-n2nc(C)cc2C)cc([N+](=O)[O-])c1O | 5.2* | -5 | -3 | 4 | 0 | 4
SMILES | MsrA inhibitor | bovine MsrA act | rCAG RNA binder | HGIII-sPLA2 inh | PG9 binder | MsrA conf
O=C(N/N=C/c1cccs1)c1ccc(NC(=O)c2ccccc2Cl)cc1 | 4.8* | -4 | 1 | -2 | -2 | 4
C=CCNC1=C(Cl)C(=O)N(Cc2ccccc2)C1=O | 1 | -4 | 3 | -1 | 0 | .
CCOc1ccc(C=Nn2c(-c3ccc(F)cc3)n[nH]c2=S)cc1 | . | . | 25 | -7 | . | .
Cc1ccc(C(=O)Nc2cc(S(=O)(=O)N3CCOCC3)ccc2N2CCCC2)cc1 | 1 | -3 | 4 | -1 | -3 | .
COc1cc(/C=N/Nc2cc(C)nc(N)n2)ccc1O | 6.8* | 0 | 2 | -2 | -5 | 5.2*
N#CCCSc1nc(N2CCOCC2)c2c(c1C#N)CCCC2 | 18* | 0 | -3 | -5 | -2 | 15*
COc1cc(/C=N/Nc2nc(=O)[nH]nc2C)ccc1O | 4.7* | -8 | -3 | 4 | -3 | 5.4*
COc1cc(/C=N/NC(=O)c2cccnc2)cc(Br)c1O | 4.7* | -10 | 1 | 0 | -16 | 4
Cc1cccc(C(=O)Nc2cc(Cl)ccc2-n2cncn2)c1[N+](=O)[O-] | 7.3* | -5 | 4 | 8 | 1 | 4.8*
CC(=C/c1ccco1)/C=N/NC(=O)c1nnn(-c2nonc2N)c1CN(C)C | 7.7* | -5 | 5 | -1 | -4 | 5.4*
O=Cc1cn(-c2ccccc2)nc1-c1ccccc1 | 14* | 1 | -4 | 0 | 0 | 11*
COc1ccc(CN[C@@H]2CC[C@@]34CCCN3C(=O)CCC[C@H]4C2)cc1OC | . | . | . | 1 | . | .
COC1=C[C@H](C(=O)NC2CCN(Cc3ccccc3)CC2)[C@H](C)[C@@H](c2ccccc2)CC1=O | . | . | 5 | -12 | . | .
COc1ccc(-c2cc(C(=O)NN=C/C(C)=C/c3ccccc3)[nH]n2)cc1 | . | . | 12 | -10 | . | .
CCOC(=O)CSC1=C(C#N)C(=O)NC(c2ccc(OC)cc2)S1 (centres undefined) | 6.6* | -1 | 5 | 5 | -3 | 6.3*
Oc1ccc(/C=N/Nc2cccc3cccnc23)c(O)c1 | 4 | -2 | 21 | -3 | 0 | .
COc1cccc(/C=N/Nc2nc3ccccc3[nH]2)c1O | 5.9* | -1 | 2 | 12 | -10 | 5.2*
O=c1cnn(-c2ccccc2)c(-c2ccccc2)c1 | 12* | -5 | 1 | 5 | -1 | 9.5*
C/C(=N\O)C(C)/[N+]([O-])=C/c1nc(C)c(C)n1O (centres undefined) | 5.2* | -11 | 2 | -3 | 1 | 4
CC1=C(c2ccc(F)cc2)[N+](=O)C(C)(C)N1[O-] | 4.8* | -11 | -1 | 2 | 0 | 0
O=C(N/N=C/c1sc(N2CCOCC2)nc1-c1ccccc1)c1ccccc1O | 6.5* | -6 | 14 | -10 | -3 | 5.1*
CN(C)c1ccc(/C=N/NC(=O)c2cccc(N3CCCC3=O)c2)cc1 | 7.2* | -5 | -5 | 6 | -15 | 7.0*
O=Cc1ccc(-c2nc3ccccc3s2)o1 | 3 | -3 | 5 | 3 | -2 | .
O=C(O)/C(=C\c1cccc(F)c1)c1ccc(S(=O)(=O)N2CCCC2)s1 | -1 | -3 | 17 | -1 | -1 | .
Cc1ccc(S(=O)(=O)NCc2ccc3c(c2)cc(C)n3C)cc1 | 0 | -2 | 16 | -3 | -1 | .
CCc1ccc(-n2c(O)cnc2Nc2nc(C)cc(C)n2)cc1 | 9.5* | -8 | 1 | 10 | 1 | 7.0*
